Drawing on PubChem BioAssay (EPA / NIEHS), this text covers AC50 and outcome for 3 molecules.

Molecules are shown by their SMILES. Calls of active or inactive are those of the source. The calls were made as follows: active = hit-call score of the fitted dose curve at least 0.9, where 1 is the maximum; inactive = score below 0.9.

Read-out in assay [1]: Monokine induced gamma interferon (MIG), CXCL9 (gene 4283)
Briefly: BSK_hDFCGF_MIG: BioMAP Diversity Plus: hDFCGF Assay for Monokine induced gamma interferon (MIG) Biomarker Activity (AID 2283063). As to conditions: primary human foreskin fibroblasts; actives raise or lower the signal. Put shortly: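 ELISA read-out of MIG from primary human dermal fibroblasts 24 h post-dosing. Gain or loss of signal fitted bidirectionally, DMSO as baseline.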

Read-out in assay [2]: Matrix Metallopeptidase 1 (MMP1), MMP1 (gene 4312)
Briefly: BSK_hDFCGF_MMP1: BioMAP Diversity Plus: hDFCGF Assay for Matrix Metallopeptidase 1 (MMP1) Biomarker Activity (AID 2283064). As to conditions: primary human foreskin fibroblasts; actives raise or lower the signal. Put shortly:
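Primary human foreskin fibroblasts in the hDFCGF system were dosed with test chemical, and MMP1 was measured by ELISA 24 h later. Values come from bidirectional curve fitting against the DMSO baseline.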

Read-out in assay [3]: Vascular cell adhesion molecule 1 (VCAM1), VCAM1 (gene 7412)
Briefly: BSK_hDFCGF_VCAM1: BioMAP Diversity Plus: hDFCGF Assay for Vascular cell adhesion molecule 1 (VCAM1) Biomarker Activity (AID 2283065).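 As to AC50: VCAM-1 protein level quantified by ELISA after 24 h chemical exposure.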 As to conditions: primary human foreskin fibroblasts; actives raise or lower the signal. The procedure, abridged: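 Primary human foreskin fibroblasts (hDFCGF system) were dosed with chemical and VCAM-1 was measured by ELISA 24 h later. Bidirectional curve fitting used DMSO as negative control and activity baseline.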

Read-out in assay [4]: Plasminogen activator inhibitor-1 (PAI1), SERPINE1 (gene 5054)
Briefly: BSK_hDFCGF_PAI1: BioMAP Diversity Plus: hDFCGF Assay for Plasminogen activator inhibitor-1 (PAI1) Biomarker Activity (AID 2283066). As to conditions: primary human foreskin fibroblasts; actives raise or lower the signal. The procedure, abridged: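 Human foreskin fibroblast primary cells, 24 h chemical exposure; PAI-1 measured by ELISA. Bidirectional fitting relative to DMSO; parallel cultures stained with SRB for total protein to flag overt cytotoxicity.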

Read-out in assay [5]: Intercellular Adhesion Molecule 1 (ICAM1), ICAM1 (gene 3383)
Briefly: BSK_KF3CT_ICAM1: BioMAP Diversity Plus: KF3CT Assay for Intercellular Adhesion Molecule 1 (ICAM1) Biomarker Activity (AID 2283067). As to conditions: primary human keratinocytes with fibroblasts; actives raise or lower the signal. Put shortly:
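Human keratinocyte plus foreskin fibroblast primary co-culture was exposed to chemical for 24 h. ICAM-1 was then quantified by ELISA, and the data were fit bidirectionally against DMSO as the negative control and baseline.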

Read-out in assay [6]: Interferon-gamma inducible Protein 10 (IP10), CXCL10 (gene 3627)
The assay can be described thus: BSK_KF3CT_IP10: BioMAP Diversity Plus: KF3CT Assay for Interferon-gamma inducible Protein 10 (IP10) Biomarker Activity (AID 2283068). As to conditions: primary human keratinocytes with fibroblasts; actives raise or lower the signal. Put shortly:
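In a primary skin co-culture of keratinocytes and fibroblasts, IP-10 is quantified by ELISA at 24 h after dosing. SRB staining of parallel wells monitors overt toxicity. Curves are fitted both directions against DMSO.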

A short description of assay [7]: BSK_KF3CT_SRB: Viability Assessment in the BioMAP Diversity Plus: KF3CT Assay (AID 2283069).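 Also: total protein by sulforhodamine B staining as a cytotoxicity measure; read 24 h after compound addition.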 As to conditions: primary human keratinocytes with fibroblasts. Put shortly:
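Human primary keratinocyte plus foreskin fibroblast co-culture exposed to chemicals for 24 h. Total protein measured by 0.1% sulforhodamine B staining after 10% TCA fixation, read at 560 nm; bidirectional fitting versus DMSO baseline.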

Read-out in assay [8]: Interleukin-1 alpha (IL1a), IL1A (gene 3552)
The assay can be described thus: BSK_KF3CT_IL1a: BioMAP Diversity Plus: KF3CT Assay for Interleukin-1 alpha (IL1a) Biomarker Activity (AID 2283070). As to conditions: primary human keratinocytes with fibroblasts; actives raise or lower the signal. The procedure, abridged:
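Human keratinocyte plus foreskin fibroblast primary co-culture, sampled 24 h after chemical dosing. IL-1a measured by ELISA; responses fitted bidirectionally against DMSO baseline (negative control), so gain or loss of signal both count.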

Read-out in assay [9]: TIMP metallopeptidase inhibitor 2 (TIMP2), TIMP2 (gene 7077)
The assay can be described thus: BSK_KF3CT_TIMP2: BioMAP Diversity Plus: KF3CT Assay for TIMP metallopeptidase inhibitor 2 (TIMP2) Biomarker Activity (AID 2283071). As to conditions: primary human keratinocytes with fibroblasts; actives raise or lower the signal. Put shortly: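 Co-culture of human primary keratinocytes and foreskin fibroblasts, measured 24 h after chemical dosing. TIMP-2 quantified by ELISA and fitted in both directions relative to DMSO. Cytotoxicity checked in parallel cultures by SRB total-protein staining.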

Read-out in assay [10]: Transforming growth factor beta 1 (TGFb1), TGFB1 (gene 7040)
The assay can be described thus: BSK_KF3CT_TGFb1: BioMAP Diversity Plus: KF3CT Assay for Transforming growth factor beta 1 (TGFb1) Biomarker Activity (AID 2283072). As to conditions: primary human keratinocytes with fibroblasts; actives raise or lower the signal. The procedure, abridged: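 Human keratinocyte/foreskin fibroblast co-culture; TGF-b1 measured by ELISA 24 h after dosing, fitted bidirectionally versus DMSO. Cytotoxicity checked in parallel cultures by total protein (SRB staining, 560 nm).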

Read-out in assay [11]: C-C motif chemokine 2 (Homo sapiens) (UniProt P13500)
The assay can be described thus: BSK_KF3CT_MCP1: BioMAP Diversity Plus: KF3CT Assay for Monocyte Chemoattractant Protein 1 (MCP1/CCL2) Biomarker Activity (AID 2283073). As to conditions: primary human keratinocytes with fibroblasts; actives raise or lower the signal. Put shortly: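 Human keratinocyte plus foreskin fibroblast primary co-culture exposed to chemical for 24 h. MCP-1 levels measured by ELISA. Bidirectional curve fitting relative to DMSO negative control as baseline.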

Read-out in assay [12]: Matrix Metallopeptidase 9 (MMP9), MMP9 (gene 4318)
Briefly: BSK_KF3CT_MMP9: BioMAP Diversity Plus: KF3CT Assay for Matrix Metallopeptidase 9 (MMP9) Biomarker Activity (AID 2283074).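 As to AC50: MMP9 protein level quantified by ELISA in the co-culture.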 As to conditions: primary human keratinocytes with fibroblasts; actives raise or lower the signal. Put shortly: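 Keratinocyte plus foreskin fibroblast human primary skin co-culture was dosed with chemical and MMP-9 was quantified by ELISA 24 h later. Bidirectional curve fitting used DMSO as negative control and activity baseline.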

Read-out in assay [13]: urokinase plasminogen activator (uPA), PLAU (gene 5328)
The assay can be described thus: BSK_KF3CT_uPA: BioMAP Diversity Plus: KF3CT Assay for urokinase plasminogen activator (uPA) Biomarker Activity (AID 2283075). As to conditions: primary human keratinocytes with fibroblasts; actives raise or lower the signal. The procedure, abridged: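 Human keratinocyte plus foreskin fibroblast primary co-culture exposed to chemical for 24 h. uPA levels were quantified by ELISA, and activity was fitted bidirectionally against a DMSO negative-control baseline.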

Read-out in assay [14]: CD40, CD40 (gene 958)
The assay can be described thus: BSK_LPS_CD40: BioMAP Diversity Plus: LPS Assay for CD40 Biomarker Activity (AID 2283076). As to conditions: primary human HUVEC with PBMC; actives raise or lower the signal. The procedure, abridged: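 Primary human umbilical vein endothelial cells co-cultured with peripheral blood mononuclear cells, LPS-stimulated, were dosed with chemical and read 24 h later. CD40 levels were measured by ELISA and fitted bidirectionally against DMSO as negative control and baseline.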

Read-out in assay [15]: Interleukin-8 (IL8), CXCL8 (gene 3576)
The assay can be described thus: BSK_LPS_IL8: BioMAP Diversity Plus: LPS Assay for Interleukin-8 (IL8) Biomarker Activity (AID 2283078). As to conditions: primary human HUVEC with PBMC; actives raise or lower the signal. The procedure, abridged:
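Human umbilical vein endothelial cells co-cultured with PBMC were stimulated with LPS; IL-8 levels were measured by ELISA 24 h after chemical dosing. Activity was fitted bidirectionally against DMSO as negative control and baseline.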

A short description of assay [16]: BSK_LPS_SRB: Viability Assessment in the BioMAP Diversity Plus: LPS Assay (AID 2283079).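 Also: total protein by sulforhodamine B absorbance as a cytotoxicity measure; measured one day after compound addition.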 As to conditions: primary human HUVEC with PBMC. Put shortly:
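Human umbilical vein endothelial cells co-cultured with PBMC (LPS system) were dosed for 24 h. Total protein was stained with 0.1% sulforhodamine B after 10% TCA fixation, read at 560 nm, and fitted bidirectionally against DMSO baseline.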

Read-out in assay [17]: Interleukin-1 alpha (IL1a), IL1A (gene 3552)
Briefly: BSK_LPS_IL1a: BioMAP Diversity Plus: LPS Assay for Interleukin-1 alpha (IL1a) Biomarker Activity (AID 2283080). As to conditions: primary human HUVEC with PBMC; actives raise or lower the signal. The procedure, abridged:
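Human umbilical vein endothelial cells co-cultured with peripheral blood mononuclear cells were LPS-stimulated and exposed to test chemicals for 24 h. IL-1 alpha was quantified by ELISA, with bidirectional curve fitting against DMSO as the negative control and baseline.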

Read-out in assay [18]: Monocyte Chemoattractant Protein-1 (MCP1), CCL2 (gene 6347)
Briefly: BSK_LPS_MCP1: BioMAP Diversity Plus: LPS Assay for Monocyte Chemoattractant Protein-1 (MCP1) Biomarker Activity (AID 2283081).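 As to AC50: secreted MCP-1 protein quantified by ELISA in culture supernatant.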 As to conditions: primary human HUVEC with PBMC; actives raise or lower the signal. The procedure, abridged: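 HUVEC plus PBMC co-culture (human primary cells, LPS system) exposed to test chemical for 24 h; MCP-1 measured by ELISA. Bidirectional curve fitting against DMSO baseline; parallel SRB total-protein staining flags overt cytotoxicity.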

Read-out in assay [19]: E-selectin (Homo sapiens) (UniProt P16581)
Briefly: BSK_LPS_Eselectin: BioMAP Diversity Plus: LPS Assay for Eselectin Biomarker Activity (AID 2283077). As to conditions: primary human HUVEC with PBMC; actives raise or lower the signal. Put shortly:
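Human umbilical vein endothelial cells co-cultured with peripheral blood mononuclear cells under LPS stimulation; E-selectin measured by ELISA 24 h after chemical dosing. Activity fitted bidirectionally against DMSO as negative control and baseline.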

Assay [20] can be described thus: BSK_LPS_PGE2: BioMAP Diversity Plus: LPS Assay for Prostaglandin E2 (PGE2) Biomarker Activity (AID 2283082). As to conditions: primary human HUVEC with PBMC; actives raise or lower the signal. Put shortly: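 HUVEC plus human PBMC co-culture stimulated with LPS; secreted PGE2 quantified by ELISA 24 h after chemical dosing. Activity fitted bidirectionally against DMSO baseline; parallel SRB staining (0.1% SRB after 10% TCA fixation, 560 nm) flags overt cytotoxicity.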

E-selectin (Homo sapiens), sequence (P16581 whole entry, looked up): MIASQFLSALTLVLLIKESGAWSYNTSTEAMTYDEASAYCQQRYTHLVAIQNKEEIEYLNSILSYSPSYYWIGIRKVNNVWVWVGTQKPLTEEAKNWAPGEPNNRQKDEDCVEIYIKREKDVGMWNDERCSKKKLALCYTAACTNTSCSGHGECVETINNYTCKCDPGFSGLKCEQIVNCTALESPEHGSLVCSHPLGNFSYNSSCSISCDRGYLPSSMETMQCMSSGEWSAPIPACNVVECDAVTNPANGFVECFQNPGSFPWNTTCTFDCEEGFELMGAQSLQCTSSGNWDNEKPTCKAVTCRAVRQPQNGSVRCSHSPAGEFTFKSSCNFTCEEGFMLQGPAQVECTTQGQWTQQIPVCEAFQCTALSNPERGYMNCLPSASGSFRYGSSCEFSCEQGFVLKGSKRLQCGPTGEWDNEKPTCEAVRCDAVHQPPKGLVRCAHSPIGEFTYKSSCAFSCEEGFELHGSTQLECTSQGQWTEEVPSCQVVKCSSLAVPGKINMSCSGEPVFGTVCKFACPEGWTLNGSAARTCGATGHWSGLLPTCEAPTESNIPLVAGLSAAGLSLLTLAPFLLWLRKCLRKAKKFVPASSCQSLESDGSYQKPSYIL

On to `COc1cccc(-c2ccc(/C=C\CN3CCCCCC3)cc2Cl)c1`, for which the AC50 in [1] was 34.5 µM (active); in [2], 34.4 µM (active); in [3], 30.5 µM (active); in assay [4] it was 25.3 µM (active); in [5], 28.4 µM (active); in assay [6], 29.7 µM (active). Further, the concentration at half-maximal activity (AC50) in assay [7] was 30.6 µM (active); in assay [8] it was 29 µM (active); in assay [9] it was 33.2 µM (active); in assay [10] it was 33.3 µM (active); in assay [11] it was 28.5 µM (active); in [12] it was 28 µM (active). For the same molecule, the AC50 is 33.5 µM (active) in assay [13], 28.6 µM (active) in assay [14], 26.8 µM (active) in assay [16] and 28.4 µM (active) in assay [17]. Also, the result in assay [15] and in assay [18] was inactive.

In the case of `Nc1nc2ncc(CNc3ccc(C(=O)N[C@@H](CCC(=O)O)C(=O)O)cc3)nc2c(=O)[nH]1`, the outcome in assay [1], in assay [2], in [3], in [4], in [5] and in [6] was inactive. Further, the result in assay [7], in [9], in [10], in assay [11], in [12] and in assay [13] was inactive. The outcome in assay [14], in assay [15], in [16], in [17] and in assay [18] was inactive.

Regarding `O=C(CCCCCCCCc1cccnc1)N1CCC(C=C(c2ccccc2)c2ccccc2)CC1`, the AC50 in assay [1] was 11.5 µM (active); in assay [2], 9.34 µM (active); in assay [3], 8.47 µM (active); in [5] it was 16.6 µM (active); in assay [6] it was 15.5 µM (active); in assay [7] it was 14.7 µM (active). Moreover, the half-maximal activity concentration (AC50) in assay [8] is 16.9 µM (active); in [9] it was 10.8 µM (active); in [10], 10.1 µM (active); in [11], 16.9 µM (active); in assay [12] it was 7.47 µM (active); in assay [13], 15.7 µM (active). For the same molecule, the AC50 in assay [14] is 8.31 µM (active); in [19] it was 14.4 µM (active); in assay [15], 12 µM (active); in [16], 11.7 µM (active); in assay [17] it was 9.81 µM (active); in [18], 10.1 µM (active). In addition, the result in assay [20] was inactive.

What is called AC50 is the concentration giving half of the maximal activity seen.
